# Data as given in paper PMC11006913.
# Residue numbers refer to the chain shown, from its start.
# Tests used:
# Experiment in all cases: PBM; 200 nM protein, PBS
# Conditions in all cases: dsDNA, one strand shown
# [1] = molecular target: NKX2-5 (Homo sapiens, UniProt P52952 125-210, R139K)
# [2] = molecular target: T1, VENTX (Homo sapiens, UniProt O95231 78-163, R121Q)
# T1 sequence: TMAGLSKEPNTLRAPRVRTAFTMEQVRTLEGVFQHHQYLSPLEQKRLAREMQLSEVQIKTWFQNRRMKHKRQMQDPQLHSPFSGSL
# [3] = molecular target: T2, VENTX (Homo sapiens, UniProt O95231 78-163)
# T2 sequence: T1 sequence with Q44R
# [4] = molecular target: HOXA7 (Homo sapiens, UniProt P31268 116-202)
# Sequence of HOXA7 (Homo sapiens, UniProt P31268 116-202) (P31268 116-202): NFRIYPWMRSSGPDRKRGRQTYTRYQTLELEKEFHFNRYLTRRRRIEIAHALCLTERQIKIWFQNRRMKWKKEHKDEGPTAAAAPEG
# [5] = molecular target: T3, VENTX (Homo sapiens, UniProt O95231 78-163, Y115F)
# T3 sequence: T1 sequence with Y38F, Q44R
# [6] = molecular target: HOXB6 (Homo sapiens, UniProt P17509 132-218, K202E)
# Sequence of HOXB6 (Homo sapiens, UniProt P17509 132-218, K202E) (P17509 132-218 K202E): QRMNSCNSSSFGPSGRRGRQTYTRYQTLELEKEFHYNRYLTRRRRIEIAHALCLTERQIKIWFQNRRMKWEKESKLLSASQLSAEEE
# [7] = molecular target: HOXA7 (Homo sapiens, UniProt P31268 116-202, W177C)
# Sequence of HOXA7 (Homo sapiens, UniProt P31268 116-202, W177C) (P31268 116-202 W177C): as the sequence (P31268 116-202) above, with W62C counted along it
# [8] = molecular target: NKX2-5 (Homo sapiens, UniProt P52952 125-210)
# Sequence of NKX2-5 (Homo sapiens, UniProt P52952 125-210) (P52952 125-210): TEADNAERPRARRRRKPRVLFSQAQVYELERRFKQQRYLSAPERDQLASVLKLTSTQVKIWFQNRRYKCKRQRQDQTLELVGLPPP
# [9] = molecular target: HOXB6 (Homo sapiens, UniProt P17509 132-218)
# Sequence of HOXB6 (Homo sapiens, UniProt P17509 132-218) (P17509 132-218): as the sequence (P17509 132-218 K202E) above, with E71K counted along it
# [10] = molecular target: T4, NKX2-4 (Homo sapiens, UniProt Q9H2Z4 175-261, P217L)
# T4 sequence: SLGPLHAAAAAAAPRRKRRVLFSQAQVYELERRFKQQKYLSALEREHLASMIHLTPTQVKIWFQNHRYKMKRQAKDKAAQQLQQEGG
# [11] = molecular target: T5, NKX2-4 (Homo sapiens, UniProt Q9H2Z4 175-261, T231S)
# T5 sequence: T4 sequence with L43P, T57S
# [12] = molecular target: T6, NKX2-4 (Homo sapiens, UniProt Q9H2Z4 175-261)
# T6 sequence: T4 sequence with L43P
# [13] = molecular target: T7, NKX2-6 (Homo sapiens, UniProt A6NCS4 118-204, R150C)
# T7 sequence: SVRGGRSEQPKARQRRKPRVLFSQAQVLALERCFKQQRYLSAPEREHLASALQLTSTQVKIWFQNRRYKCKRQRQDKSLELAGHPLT
# [14] = molecular target: T8, NKX2-4 (Homo sapiens, UniProt Q9H2Z4 175-261, R246Q)
# T8 sequence: T4 sequence with L43P, R72Q
# [15] = molecular target: T9, NKX2-6 (Homo sapiens, UniProt A6NCS4 118-204, F151L)
# T9 sequence: T7 sequence with C33R, F34L
# [16] = molecular target: NKX3-2 (Homo sapiens, UniProt P78367 192-278, P234S)
# Sequence of NKX3-2 (Homo sapiens, UniProt P78367 192-278, P234S) (P78367 192-278 P234S): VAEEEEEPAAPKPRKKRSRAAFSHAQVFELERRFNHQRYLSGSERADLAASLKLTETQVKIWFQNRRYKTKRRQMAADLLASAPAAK
# [17] = molecular target: NKX3-2 (Homo sapiens, UniProt P78367 192-278)
# Sequence of NKX3-2 (Homo sapiens, UniProt P78367 192-278) (P78367 192-278): as the sequence (P78367 192-278 P234S) above, with S43P counted along it
# [18] = molecular target: HOXA2 (Homo sapiens, UniProt O43364 129-215, R185T)
# Sequence of HOXA2 (Homo sapiens, UniProt O43364 129-215, R185T) (O43364 129-215 R185T): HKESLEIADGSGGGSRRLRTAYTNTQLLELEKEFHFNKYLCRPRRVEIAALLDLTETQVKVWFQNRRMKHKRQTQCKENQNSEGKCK
# [19] = molecular target: MSX2 (Homo sapiens, UniProt P35548 130-214, R199I)
# Sequence of MSX2 (Homo sapiens, UniProt P35548 130-214, R199I) (P35548 130-214 R199I): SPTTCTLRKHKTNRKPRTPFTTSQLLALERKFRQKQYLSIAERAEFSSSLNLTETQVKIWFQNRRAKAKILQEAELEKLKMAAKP
# [20] = molecular target: ALX3 (Homo sapiens, UniProt O95076 139-225, N203Q)
# Sequence of ALX3 (Homo sapiens, UniProt O95076 139-225, N203Q) (O95076 139-225 N203Q): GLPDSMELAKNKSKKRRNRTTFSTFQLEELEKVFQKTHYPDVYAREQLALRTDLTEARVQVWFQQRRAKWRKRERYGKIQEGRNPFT
# [21] = molecular target: HOXA2 (Homo sapiens, UniProt O43364 129-215, R185K)
# Sequence of HOXA2 (Homo sapiens, UniProt O43364 129-215, R185K) (O43364 129-215 R185K): as the sequence (O43364 129-215 R185T) above, with T57K counted along it
# [22] = molecular target: MSX2 (Homo sapiens, UniProt P35548 130-214)
# Sequence of MSX2 (Homo sapiens, UniProt P35548 130-214) (P35548 130-214): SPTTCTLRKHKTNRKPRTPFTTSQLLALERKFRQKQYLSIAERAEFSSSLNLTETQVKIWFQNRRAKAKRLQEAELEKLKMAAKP
# [23] = molecular target: ALX3 (Homo sapiens, UniProt O95076 139-225)
# Sequence of ALX3 (Homo sapiens, UniProt O95076 139-225) (O95076 139-225): as the sequence (O95076 139-225 N203Q) above, with Q65N counted along it
# [24] = molecular target: ALX3 (Homo sapiens, UniProt O95076 139-225, L168Q)
# Sequence of ALX3 (Homo sapiens, UniProt O95076 139-225, L168Q) (O95076 139-225 L168Q): as the sequence (O95076 139-225 N203Q) above, with L30Q, Q65N counted along it
# [25] = molecular target: ALX3 (Homo sapiens, UniProt O95076 139-225, L168V)
# Sequence of ALX3 (Homo sapiens, UniProt O95076 139-225, L168V) (O95076 139-225 L168V): as the sequence (O95076 139-225 N203Q) above, with L30V, Q65N counted along it
# [26] = molecular target: MSX2 (Homo sapiens, UniProt P35548 130-214, F161Y)
# Sequence of MSX2 (Homo sapiens, UniProt P35548 130-214, F161Y) (P35548 130-214 F161Y): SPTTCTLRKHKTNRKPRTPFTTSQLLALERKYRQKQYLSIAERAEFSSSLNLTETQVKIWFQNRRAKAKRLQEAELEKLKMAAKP
# [27] = molecular target: HOXA2 (Homo sapiens, UniProt O43364 129-215, Y150S)
# Sequence of HOXA2 (Homo sapiens, UniProt O43364 129-215, Y150S) (O43364 129-215 Y150S): as the sequence (O43364 129-215 R185T) above, with Y22S, T57R counted along it
# [28] = molecular target: ALX3 (Homo sapiens, UniProt O95076 139-225, N203S)
# Sequence of ALX3 (Homo sapiens, UniProt O95076 139-225, N203S) (O95076 139-225 N203S): as the sequence (O95076 139-225 N203Q) above, with Q65S counted along it
# [29] = molecular target: HOXA2 (Homo sapiens, UniProt O43364 129-215)
# Sequence of HOXA2 (Homo sapiens, UniProt O43364 129-215) (O43364 129-215): as the sequence (O43364 129-215 R185T) above, with T57R counted along it
# [30] = molecular target: T10, NKX2-6 (Homo sapiens, UniProt A6NCS4 118-204)
# T10 sequence: T7 sequence with C33R
# Sequence of NKX2-5 (Homo sapiens, UniProt P52952 125-210, R139K) (P52952 125-210 R139K): as the sequence (P52952 125-210) above, with R15K counted along it
sequence,measurement,setting,value
ATAATGGG,binding signal,[1],"10.9 upbm affinity estimate (log intensity, higher = more binding, comparable within an allelic series)"
same,binding signal,[2],"11.4 upbm affinity estimate (log intensity, higher = more binding, comparable within an allelic series)"
same,binding signal,[3],"12.4 upbm affinity estimate (log intensity, higher = more binding, comparable within an allelic series)"
same,binding signal,[4],"11.2 upbm affinity estimate (log intensity, higher = more binding, comparable within an allelic series)"
same,binding signal,[5],"11.4 upbm affinity estimate (log intensity, higher = more binding, comparable within an allelic series)"
same,binding signal,[6],"9.9 upbm affinity estimate (log intensity, higher = more binding, comparable within an allelic series)"
same,binding signal,[7],"8.88 upbm affinity estimate (log intensity, higher = more binding, comparable within an allelic series)"
same,binding signal,[8],"11 upbm affinity estimate (log intensity, higher = more binding, comparable within an allelic series)"
same,binding signal,[9],"11.8 upbm affinity estimate (log intensity, higher = more binding, comparable within an allelic series)"
AAGTGCCC,binding signal,[1],"12.4 upbm affinity estimate (log intensity, higher = more binding, comparable within an allelic series)"
same,binding signal,[10],"12.5 upbm affinity estimate (log intensity, higher = more binding, comparable within an allelic series)"
same,binding signal,[11],"12.8 upbm affinity estimate (log intensity, higher = more binding, comparable within an allelic series)"
same,binding signal,[12],"12.3 upbm affinity estimate (log intensity, higher = more binding, comparable within an allelic series)"
same,binding signal,[13],"11.6 upbm affinity estimate (log intensity, higher = more binding, comparable within an allelic series)"
same,binding signal,[14],"13 upbm affinity estimate (log intensity, higher = more binding, comparable within an allelic series)"
same,binding signal,[15],"10.8 upbm affinity estimate (log intensity, higher = more binding, comparable within an allelic series)"
same,binding signal,[16],"12.9 upbm affinity estimate (log intensity, higher = more binding, comparable within an allelic series)"
same,binding signal,[8],"12.4 upbm affinity estimate (log intensity, higher = more binding, comparable within an allelic series)"
same,binding signal,[17],"12.9 upbm affinity estimate (log intensity, higher = more binding, comparable within an allelic series)"
CACGGGCC,binding signal,[1],"8.73 upbm affinity estimate (log intensity, higher = more binding, comparable within an allelic series)"
same,binding signal,[2],"7.96 upbm affinity estimate (log intensity, higher = more binding, comparable within an allelic series)"
same,binding signal,[3],"8.01 upbm affinity estimate (log intensity, higher = more binding, comparable within an allelic series)"
same,binding signal,[5],"7.92 upbm affinity estimate (log intensity, higher = more binding, comparable within an allelic series)"
same,binding signal,[18],"6.97 upbm affinity estimate (log intensity, higher = more binding, comparable within an allelic series)"
same,binding signal,[19],"9.44 upbm affinity estimate (log intensity, higher = more binding, comparable within an allelic series)"
same,binding signal,[20],"7.64 upbm affinity estimate (log intensity, higher = more binding, comparable within an allelic series)"
same,binding signal,[21],"10.1 upbm affinity estimate (log intensity, higher = more binding, comparable within an allelic series)"
same,binding signal,[22],"9.39 upbm affinity estimate (log intensity, higher = more binding, comparable within an allelic series)"
same,binding signal,[23],"7.66 upbm affinity estimate (log intensity, higher = more binding, comparable within an allelic series)"
same,binding signal,[24],"7.64 upbm affinity estimate (log intensity, higher = more binding, comparable within an allelic series)"
same,binding signal,[25],"7.58 upbm affinity estimate (log intensity, higher = more binding, comparable within an allelic series)"
same,binding signal,[26],"9.46 upbm affinity estimate (log intensity, higher = more binding, comparable within an allelic series)"
same,binding signal,[27],"10.3 upbm affinity estimate (log intensity, higher = more binding, comparable within an allelic series)"
same,binding signal,[28],"7.68 upbm affinity estimate (log intensity, higher = more binding, comparable within an allelic series)"
same,binding signal,[29],"6.84 upbm affinity estimate (log intensity, higher = more binding, comparable within an allelic series)"
same,binding signal,[8],"8.71 upbm affinity estimate (log intensity, higher = more binding, comparable within an allelic series)"
CTACTTGA,binding signal,[1],"12.3 upbm affinity estimate (log intensity, higher = more binding, comparable within an allelic series)"
same,binding signal,[10],"12.6 upbm affinity estimate (log intensity, higher = more binding, comparable within an allelic series)"
same,binding signal,[11],"13 upbm affinity estimate (log intensity, higher = more binding, comparable within an allelic series)"
same,binding signal,[12],"12.4 upbm affinity estimate (log intensity, higher = more binding, comparable within an allelic series)"
same,binding signal,[13],"11.6 upbm affinity estimate (log intensity, higher = more binding, comparable within an allelic series)"
same,binding signal,[30],"13.3 upbm affinity estimate (log intensity, higher = more binding, comparable within an allelic series)"
same,binding signal,[14],"13.1 upbm affinity estimate (log intensity, higher = more binding, comparable within an allelic series)"
same,binding signal,[15],"10.5 upbm affinity estimate (log intensity, higher = more binding, comparable within an allelic series)"
same,binding signal,[8],"12.3 upbm affinity estimate (log intensity, higher = more binding, comparable within an allelic series)"
ACACTTCA,binding signal,[1],"12.3 upbm affinity estimate (log intensity, higher = more binding, comparable within an allelic series)"
same,binding signal,[10],"12.6 upbm affinity estimate (log intensity, higher = more binding, comparable within an allelic series)"
same,binding signal,[11],"13 upbm affinity estimate (log intensity, higher = more binding, comparable within an allelic series)"
same,binding signal,[12],"12.5 upbm affinity estimate (log intensity, higher = more binding, comparable within an allelic series)"
same,binding signal,[30],"13.3 upbm affinity estimate (log intensity, higher = more binding, comparable within an allelic series)"
same,binding signal,[14],"13.1 upbm affinity estimate (log intensity, higher = more binding, comparable within an allelic series)"
same,binding signal,[15],"10.8 upbm affinity estimate (log intensity, higher = more binding, comparable within an allelic series)"
same,binding signal,[8],"12.3 upbm affinity estimate (log intensity, higher = more binding, comparable within an allelic series)"
GTACTTGA,binding signal,[1],"13 upbm affinity estimate (log intensity, higher = more binding, comparable within an allelic series)"
same,binding signal,[10],"12.8 upbm affinity estimate (log intensity, higher = more binding, comparable within an allelic series)"
same,binding signal,[11],"13.2 upbm affinity estimate (log intensity, higher = more binding, comparable within an allelic series)"
same,binding signal,[12],"12.6 upbm affinity estimate (log intensity, higher = more binding, comparable within an allelic series)"
same,binding signal,[13],"12.1 upbm affinity estimate (log intensity, higher = more binding, comparable within an allelic series)"
same,binding signal,[30],"13.7 upbm affinity estimate (log intensity, higher = more binding, comparable within an allelic series)"
same,binding signal,[14],"13.3 upbm affinity estimate (log intensity, higher = more binding, comparable within an allelic series)"
same,binding signal,[15],"11.1 upbm affinity estimate (log intensity, higher = more binding, comparable within an allelic series)"
same,binding signal,[8],"12.8 upbm affinity estimate (log intensity, higher = more binding, comparable within an allelic series)"
